Experimental data taken from PubChem BioAssay AID488965 (Broad Institute, 2010).
Values joined by “and” are separate entries in the source; they are usually repeats but may differ in a detail not shown here. Equal values may be shown once. Among all 340,000 compounds or so, about 210 (0.062%) were called active. No stated cut-off is given here; in the data, active means inhibition above about 30% (passing the limit was not always enough); inconclusive means no clear call, values can overlap the other calls. This excerpt belongs to a sample that is enriched for actives.

Each compound was assayed on PvdQ acylase [Pseudomonas aeruginosa LESB58] (assay: P. aeruginosa PvdQ acylase inhibitors, primary screen, biochemical, fluorescence, plate reader and imaging, single point (AID 488965;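 further: 0% = vehicle neutral wells and 100% = reference inhibitor wells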)). Conditions: purified PvdQ acylase, at 10 µM, stronger effect = higher value.

inhibition, inactive:
COc1ccccc1C(=O)N(Cc1ccc(C)o1)C1CCS(=O)(=O)C1 (configuration not stated) -16.8%
CCN1CCN(c2ccc([N+](=O)[O-])cc2C(=O)c2ccc(Cl)cc2)CC1 -6.71%
COc1ccc(OC)c(NC(=O)COC(=O)Cc2ccsc2)c1 7.79%
Cc1ccc(C(=O)Nc2nnc(C3=COCCO3)o2)cc1C -6.48%
Cc1c(NC(=O)c2c([N+](=O)[O-])cnn2C)c(=O)n(-c2ccccc2)n1C -9.74%
CC(=O)c1nn(-c2ccc(C)cc2)cc1C(=O)c1cccc(Br)c1 -6.55%
Cn1cc(-c2ccccc2)cc(C#N)c1=O -0.186%
O=C(Nc1ccc(Cl)cc1)c1cccc(OC(=S)N2CCOCC2)c1 -4.62%
Cc1cc(C)cc(OCC(=O)NNC(=O)c2cc3ccccc3oc2=O)c1 -2.78%
COc1ccc(S(=O)(=O)NCC2CCCN(C(=O)c3occc3C)C2)cc1 (configuration not stated) -11.7%
O=C(COC(=O)/C=C/c1cccs1)NC1CCCCC1 -1.95%
O=C(O)c1ccc(OCC2CCCO2)cc1 (configuration not stated) -9.45%
Cc1cc(Nc2ccc(Br)cc2F)n2ncnc2n1 -0.336%
COc1ccc(NS(=O)(=O)c2cc(NC(=O)CC(=O)c3ccc([N+](=O)[O-])cc3)ccc2C)cc1 -17.8%
CN(C)c1nnnn1-c1ccc(Cl)cc1 -0.634%
Cc1cc(C)c2c(NC(=O)C3CC3)nn(C)c2n1 3.4%
COC(=O)Cc1csc(/N=C/c2c(O)n(-c3cccc(C(F)(F)F)c3)c(=O)c3ccccc23)n1 -13%
COc1ccccc1CN1CCCC(N2CCN(c3ccc(F)cc3)CC2)C1 (configuration not stated) -5.39%
NC(=O)c1ncc(C(F)(F)F)cc1Oc1ccc(F)cc1 -11.7%
Cc1ccccc1-n1nc(SCC(=O)O)sc1=S -9.08%
COc1ccccc1C1=CC(=O)C[C@H](c2ccc(F)cc2)C1 2.08%
CCSc1nc2sc3c(c2c(=O)n1-c1ccc(C)cc1)CCN(C)C3 -19.4%
CCCC(=O)N1CCN(c2nnc(-c3ccc(C)cc3)c3ccccc23)CC1 -23.6%
O=C(c1ccccc1)c1ccc2nc(N3CCCCC3)c3nncn3c2c1 -14.2%
Cc1ccc(N2CC(C(=O)Nc3cc(Cl)ccc3-n3cncn3)CC2=O)cc1 (configuration not stated) -12.4%
COc1cccc(C2=CC(=O)C[C@H](c3ccc(F)cc3)C2)c1OC -13.7%
O=C(N/C(=C/c1ccc(Cl)cc1)C(=O)N1CCCCC1)c1ccco1 -10.7%
CC(CNC(=O)Cn1cnc2c(OCc3ccccc3)ncnc21)c1ccccc1 (configuration not stated) -13.2%
CCc1cccc(NC(=O)CCCN2C(=O)C(c3ccccc3)Oc3cccnc32)c1 (configuration not stated) -6.79%
Cc1ccc(C(=O)COC(=O)c2cccc(N3C(=O)c4c(C)nc5ccccc5c4C3=O)c2)cc1C -0.235% and -7.76%
O=C(NCc1cccc(Cl)c1)C1CCC(=O)N(C2CC2)C1 (configuration not stated) 0.749%
CCOc1ccc(/C=C(/NC(=O)c2ccccc2)C(=O)NCCC(=O)O)cc1 3.82%
